According to PubChem BioAssay AID2625 (National Center for Advancing Translational Sciences (NCATS), 2010):
Records with an inconclusive call do not appear. Calls of active or inactive are those of the source. Calls come from the whole dose curve; as a rule, active = well fitted curve in the direction sought with a large enough effect; inconclusive = small, poorly fitted or top-dose-only effect, or effect the other way, or another doubt; inactive = no such curve, though single readings can be large or run the other way.

What follows are molecules tested against Pyruvate kinase PKLR (Homo sapiens) (UniProt P30613) (assay: Secondary LDH Assay for Activators of Human Liver Pyruvate Kinase: for Probe SAR). Details: purified hPK-L, LDH-coupled NADH fluorescence kinetic; series mostly up to 58.2 µM.
Source text: NIH Chemical Genomics Center [NCGC]
Matthew G. Vander Heiden, M.D., Ph.D. [Harvard Medical School, 77 Avenue Louis Pasteur, Boston, MA 02115]
Human pyruvate kinase liver (hPK-L)enzyme was supplied as a highly purified (>95% pure) preparation from Harvard Medical School and a secondary assay was used to evaluate compounds. This assay couples the formation of pyruvate from hPK-R using lactate dehydrogenase (LDH) and NADH. The depletion of NADH is followed in a fluorescent-based kinetic assay that follows the formation of pyruvate to lactate, as catalyzed LDH. Pyruvate kinase substrates, PEP and ADP, were present in the assay at 0.1 mM and 4 mM respectively. In this kinetic assay initial rates were determined by following the fluorescence of NADH depletion.
NCGC Assay Protocol Summary:
Three uL of substrate mix (final concentration, 50 mM Tris-Cl pH 8.0, 200 mM KCl, 15 mM MgCl2, 0.1 mM PEP, 4.0 mM ADP, and 0.2 mM NADH) was dispensed into black-solid 1536 well plates. 23 nL of compounds were delivered by a pin tool and 1 uL of enzyme mix (final concentrations, 10 nM hPK-L and 1 uM of LDH) was added. Plates were immediately placed in ViewLux (Perkin Elmer) and NADH fluorescence was determined at 30 second exposure intervals for between 3 and 6 minutes. Data were normalized to the uninhibited and EC100 activation using known activators such as fructose-bis-phosphate.

Sequence of Pyruvate kinase PKLR (Homo sapiens) (P30613 whole entry, looked up): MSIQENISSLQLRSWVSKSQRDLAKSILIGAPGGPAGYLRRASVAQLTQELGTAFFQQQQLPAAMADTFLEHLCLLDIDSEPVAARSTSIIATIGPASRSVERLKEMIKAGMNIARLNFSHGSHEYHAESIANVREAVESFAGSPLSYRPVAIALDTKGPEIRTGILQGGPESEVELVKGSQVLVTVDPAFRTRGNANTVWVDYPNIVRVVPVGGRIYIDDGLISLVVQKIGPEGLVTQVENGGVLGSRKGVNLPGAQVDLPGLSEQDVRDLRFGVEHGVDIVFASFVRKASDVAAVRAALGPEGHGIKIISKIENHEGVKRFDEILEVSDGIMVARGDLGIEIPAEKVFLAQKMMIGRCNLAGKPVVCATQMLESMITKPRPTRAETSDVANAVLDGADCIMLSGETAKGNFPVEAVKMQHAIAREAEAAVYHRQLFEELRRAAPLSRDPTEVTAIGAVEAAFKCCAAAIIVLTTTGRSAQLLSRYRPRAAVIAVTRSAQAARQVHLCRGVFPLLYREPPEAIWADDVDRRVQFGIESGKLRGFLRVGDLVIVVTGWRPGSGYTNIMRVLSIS

outcome, inactive:
O=C1CCc2cc(S(=O)(=O)Nc3ccc(F)c(Cl)c3)ccc2N1
Cc1ccc(NS(=O)(=O)c2ccc3c(c2)CC(=O)N3)cc1C
O=C1c2ccccc2C(=O)N1c1cccc(=O)[nH]1
O=C1CCc2cc(S(=O)(=O)Nc3cccc(C(F)(F)F)c3)ccc2N1
Cc1ccc(NS(=O)(=O)c2cc3c(cc2N(C)C)CCC(=O)N3)cc1C
O=C1CCc2cc(S(=O)(=O)Nc3ccc(Cl)c(Cl)c3)c(F)cc2N1
O=C1CCc2cc([S+](=O)([O-])Nc3ccc(N[S+](=O)([O-])c4ccc5c(c4)CCC(=O)N5)cc3)ccc2N1
Cc1ccc(NS(=O)(=O)c2ccc(F)cc2)cc1C
COc1ccccc1NS(=O)(=O)c1ccc2c(c1)CCC(=O)N2
COc1cccc(Cn2ncc3c4sc(SC)cc4n(C)c3c2=O)c1
O=C1c2ccccc2C(=O)N1Cc1ccncc1
O=C1CCc2cc(S(=O)(=O)Nc3ccccc3-c3ccccc3)ccc2N1
O=C1c2ccccc2C(=O)N1c1cccc2ccncc12
O=C1c2ccccc2C(=O)N1c1noc2ccccc12
CC(=O)N1CCCc2cc(S(=O)(=O)Nc3ccc(C)c(C)c3)ccc21
Cc1ccc(NS(=O)(=O)c2cccc(Cl)c2)cc1C
Cc1ccc(NS(=O)(=O)c2cc3c(cc2N(C)C)NC(=O)CC3)cc1C
O=C1CCc2cc(S(=O)(=O)Nc3cccc(Oc4ccccc4)c3)ccc2N1
Cc1ccc(NS(=O)(=O)c2ccc3c(c2)CCCC(=O)N3)cc1C
O=C1CCc2cc(S(=O)(=O)NCc3ccccc3)ccc2N1
CNc1cc2c(cc1S(=O)(=O)Nc1ccc(C)c(C)c1)CCC(=O)N2
O=C1c2ccccc2C(=O)N1c1ccncc1
O=C1c2ccccc2C(=O)N1c1cnc2ccccc2c1
Cc1ccc(Cl)cc1NS(=O)(=O)c1cc2c(cc1Cl)CCC(=O)N2
O=C1c2ccccc2C(=O)N1c1cccc2cnccc12
O=C1CCc2cc(S(=O)(=O)Nc3ccc(F)cc3)ccc2N1
Cc1ccc(N[S+](=O)([O-])c2cc3c(cc2CCc2ccccc2)NC(=O)CO3)cc1C
O=S(=O)(c1ccc2c(c1)OCCO2)N1CCN(S(=O)(=O)c2c(F)cccc2F)CC1
O=C1c2ccccc2C(=O)N1c1cc(=O)c2ccccc2[nH]1
Cc1ccc(N(C)S(=O)(=O)c2ccc3c(c2)CCC(=O)N3)cc1C
Cc1ccc(NS(=O)(=O)c2ccc3c(c2)n(C)c(=O)n3C)cc1C
Cc1ccc(-c2nc3cnccn3c2Nc2ccc(C(C)C)cc2)o1
Cc1ccc(NS(=O)(=O)c2cc3c(cc2Cl)CCC(=O)N3)cc1Cl
O=C1c2ccccc2C(=O)N1C1CCCCC1
O=C1c2ccccc2C(=O)N1c1ccc2ccccc2n1
Cc1ccc2nc(-c3ccc(C)o3)c(Nc3ccc4c(c3)OCO4)n2c1
CN(C)c1cccc(S(=O)(=O)N2CCN(S(=O)(=O)c3ccc4c(c3)OCCO4)CC2)c1
O=C1CCc2cc(S(=O)(=O)Nc3cccc(Br)c3)ccc2N1
Cc1ccc(NS(=O)(=O)c2ccc3c(c2)NC(=O)CO3)cc1C
Cc1ccc(N2C(=O)c3ccccc3C2=O)c(C)c1
